TDP1 cell noCPT = qHTS for Inhibitors of human tyrosyl-DNA phosphodiesterase 1 (TDP1): qHTS in cells in absence of CPT. 15% of 420,000 active. DT40 Tdp1-/- hTDP1 cells, no CPT, ATP luminescence, 48 h. Potency, µM (doses to about 46.2 µM), actives largely listed as inhibitors. AID 686978, 2013; also: nearly all actives have a fitted effect of over 55% in size
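No-CPT arm: Tdp1-/-;hTDP1 DT40 cells (400/well) plus compounds, incubated ≥48 hr at 37 °C. Readout CellTiter-Glo luminescence.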
VP16 counter = counter-screen for ROR gamma inhibitors: Gal4-VP16 reporter; Drosophila S2 Gal4-VP16 UAS-luciferase, luminescence, 20 h; Potency, µM (titrated, usually from 53.6 µM), actives largely listed as inhibitors; 3.5% of 310,000 active; AID 2546;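 also: Gal4-VP16 expression switched on by copper sulfate through the metallothionein promoter; nearly all actives have a fitted effect of over 50% in size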
LDHA block = inhibitors of human lactate dehydrogenase A; purified LDHA, NADH/diaphorase-resazurin fluorescence; active compounds read low; P00338; AID 1347041; activity change, % (values are at about 110 or 230 µM); 0.15% of 480,000 active; in the data active = activity change below about -30%; inconclusive = mostly about -25% to -30%
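Enzyme activity of human lactate dehydrogenase 5 (2 nM; 0.06 mM NADH, 0.2 mM pyruvate, 5 min, RT) is measured via a resazurin/diaphorase fluorescence readout of residual NADH.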
TDP1 cell CPT = growth inhibition of DT40 Tdp1-/-;hTDP1 cells with camptothecin (screen for TDP1 inhibitors) | Potency, µM (doses to about 46.2 µM), actives largely listed as inhibitors | 12% of 420,000 active | chicken DT40 Tdp1-/-;hTDP1 cells + 20 nM CPT, ATP luminescence, 48 h; also: nearly all actives have a fitted effect of over 55% in size
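Chicken DT40 Tdp1-/- cells stably complemented with human TDP1 were seeded at 400 cells/well in medium containing 20 nM camptothecin, exposed to pin-transferred compounds, and grown at 37 °C for at least 48 hr. Viability was read as ATP luminescence.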
IL1B secr inh = inflammasome signaling inhibition, IL-1 beta readout. THP-1 LPS/ATP IL-1B secretion, AlphaLISA, 16 h; active compounds read low. activity change, % at 57.5 µM. 4.7% of 360,000 active. AID 743279; in the data active = activity change below about -50%; inconclusive = mostly about -30% to -49%
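THP-1 cells pretreated 1 hr with compounds (up to 57.5 uM final), then stimulated with LPS (250 ng/mL final) plus ATP (1.25 mM final); secreted IL-1B measured by AlphaLISA after 16 hr, decreased signal indicating inhibition.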
RORgamma inh = inhibitors of mouse ROR gamma transcriptional activity | P51450 | Drosophila S2 Gal4-RORgamma UAS-luciferase reporter, 20 h | Potency, µM (top dose mostly 53.6 µM), actives largely listed as inhibitors | 5.4% of 310,000 active | AID 2551; also: nearly all actives have a fitted effect of over 60% in size
Target sequence (P51450 whole entry, looked up, the tested form may be a part): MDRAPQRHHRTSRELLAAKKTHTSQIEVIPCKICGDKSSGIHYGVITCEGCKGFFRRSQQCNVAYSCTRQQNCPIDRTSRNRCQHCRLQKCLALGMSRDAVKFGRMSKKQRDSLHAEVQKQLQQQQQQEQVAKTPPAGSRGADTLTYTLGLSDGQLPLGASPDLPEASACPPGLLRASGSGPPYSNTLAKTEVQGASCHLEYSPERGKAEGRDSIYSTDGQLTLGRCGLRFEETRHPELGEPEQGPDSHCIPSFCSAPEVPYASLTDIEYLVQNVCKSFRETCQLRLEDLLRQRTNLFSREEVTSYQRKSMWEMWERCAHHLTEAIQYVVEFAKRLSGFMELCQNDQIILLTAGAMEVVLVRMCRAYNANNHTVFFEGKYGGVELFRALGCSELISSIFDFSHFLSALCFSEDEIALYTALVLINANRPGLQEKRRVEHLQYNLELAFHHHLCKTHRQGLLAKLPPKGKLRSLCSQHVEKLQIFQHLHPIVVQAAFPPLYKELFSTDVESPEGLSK
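Drosophila Schneider cells stably carrying a metallothionein-driven Gal4 DBD–ROR gamma fusion and a UAS-Photinus luciferase reporter were exposed to compound for 1 hr, then induced with copper sulfate (700 uM final) for 20 hr at ambient temperature before luminescence reading.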
Of the large screens only hits and unclear results are named; the others gave an inactive call. Sampled rows, rich in hits. Any-hit rate of the full collection: about 18%. Unless noted, calls follow the shape of the dose curve; as a rule, active = well fitted curve in the direction sought with a large enough effect; inconclusive = small, poorly fitted or top-dose-only effect, or another doubt; inactive = no such curve, though single readings can be large; an effect the other way counts as inactive or inconclusive.

COc1ccccc1NC(=O)CN1CCN(CC(=O)Nc2ccc(F)cc2)CC1	TDP1 cell noCPT inconclusive
Cc1nc(S(=O)(=O)N2CCC(C(=O)N3CCN(c4ccc(Cl)cc4)CC3)CC2)cn1C	none (no result: TDP1 cell noCPT, VP16 counter, TDP1 cell CPT, IL1B secr inh, RORgamma inh)
O=S(=O)(NCCCN1CCOCC1)c1ccc(Cl)s1	TDP1 cell noCPT 23µM, TDP1 cell CPT inconclusive
CC1(C)CC(=O)C2=C(C1)N(c1cccnc1)C(N)=C(C#N)C2c1cccs1 (stereo not drawn)	none
O=C(CN1CCCCC1)Nc1ccc(C(F)(F)F)cc1Cl	TDP1 cell noCPT inconclusive (no result: IL1B secr inh)
COc1ccccc1Nc1nc(NCCCN(C)C)nc(N)c1[N+](=O)[O-]	TDP1 cell noCPT inconclusive, VP16 counter 16µM, IL1B secr inh -63, RORgamma inh inconclusive
COC(=O)C(C)NC(=O)N1CCN(c2nnc(C)c3c(C)n(-c4ccc(Cl)cc4)nc23)CC1 (stereo not drawn)	TDP1 cell noCPT 23.1µM, TDP1 cell CPT inconclusive (no result: VP16 counter, IL1B secr inh, RORgamma inh)
CCn1c(-c2ccc(-c3ccccc3)cc2)c[nH]c1=S	TDP1 cell noCPT inconclusive, VP16 counter 1.6µM, TDP1 cell CPT inconclusive, RORgamma inh 1.8µM
CC(C)CC(NC(=O)c1ccc(-c2ccccc2)cc1)C(=O)O (stereo not drawn)	none (no result: TDP1 cell noCPT, VP16 counter, TDP1 cell CPT, IL1B secr inh, RORgamma inh)
Cc1ccc(-c2nnn3c2nc(Cl)c2ccccc23)cc1	TDP1 cell noCPT 4.61µM, TDP1 cell CPT 2.91µM, IL1B secr inh -74.5
O=C(CN1c2cccc3cccc(c23)S1(=O)=O)Nc1ccc(S(=O)(=O)N2CCCC2)cc1	none (no result: TDP1 cell noCPT, VP16 counter, TDP1 cell CPT, IL1B secr inh, RORgamma inh)
CN1CCN(C(=O)c2cnn3c(C(F)(F)F)cc(-c4cccs4)nc23)CC1	none
CCCCCc1ccc(-c2ccc(C3CCC(CCCCC)CC3)cc2)nc1 (stereo not drawn)	none (no result: TDP1 cell noCPT, VP16 counter, TDP1 cell CPT, IL1B secr inh, RORgamma inh)
C/C(=N\OC(=O)c1ccc(Cl)cc1)c1sc(-c2ccccc2)nc1C	TDP1 cell noCPT inconclusive, TDP1 cell CPT inconclusive
Cc1oc(-c2cccc(Cl)c2)nc1CN1CCC(C(=O)NC(C)C)CC1	none (no result: VP16 counter, IL1B secr inh, RORgamma inh)
Cc1ccc([C@H]2C[C@@H](O)[C@H](n3cc(COC(=O)c4ccccc4)nn3)CN2C(=O)c2cccs2)cc1	TDP1 cell noCPT 26µM, LDHA block inconclusive, TDP1 cell CPT inconclusive (no result: VP16 counter, RORgamma inh)
O=C(Cc1ccccc1)N1CCCC(c2nc(-c3ccc(S(=O)(=O)N4CCCC4)cc3)no2)C1 (stereo not drawn)	TDP1 cell noCPT inconclusive, TDP1 cell CPT inconclusive, IL1B secr inh -72
Cc1cccc(C(=O)Nc2ccc(S(=O)(=O)Nc3cnc4ccccc4n3)cc2)c1	none (no result: TDP1 cell noCPT, VP16 counter, TDP1 cell CPT, IL1B secr inh, RORgamma inh)
COc1ccc(NC(=O)CN2C(=O)NC(c3ccccc3)(c3ccccc3)C2=O)cc1	TDP1 cell noCPT inconclusive, TDP1 cell CPT inconclusive
Cc1ccc(-c2n[nH]c(=S)n2/N=C/c2ccc(C)s2)cc1	VP16 counter 7.08µM, RORgamma inh 3.16µM
O=C1C=Cc2ccc(Br)c3cccc1c23	none (no result: TDP1 cell noCPT, VP16 counter, TDP1 cell CPT, IL1B secr inh, RORgamma inh)
CCOc1ccc(CCN2C(=S)N([C@@H](CC(C)C)CN3CCCC3CN3C(=S)NC[C@@H]3Cc3ccc(O)cc3)C[C@@H]2Cc2ccc(O)cc2)cc1 (stereo partly drawn)	TDP1 cell noCPT 6.51µM, TDP1 cell CPT 6.51µM, IL1B secr inh -71.1 (no result: VP16 counter, RORgamma inh)
Cc1ccccc1C(=O)/C=C/c1cc2ccccc2nc1N1CCOCC1	none (no result: TDP1 cell noCPT, VP16 counter, TDP1 cell CPT, IL1B secr inh, RORgamma inh)
Cc1ccc(NC(=O)Nc2ccc(F)cc2)cc1Cl	TDP1 cell noCPT 23.1µM, TDP1 cell CPT inconclusive, IL1B secr inh inconclusive
CCOC(=O)C1=CCN(S(=O)(=O)c2ccccc2Br)C1c1ccc(Cl)c(Cl)c1 (stereo not drawn)	TDP1 cell noCPT 18µM, TDP1 cell CPT inconclusive (no result: VP16 counter, RORgamma inh)
CC(C)NC(=O)Nc1ccc(CN)cc1	none (no result: TDP1 cell noCPT, VP16 counter, TDP1 cell CPT, IL1B secr inh, RORgamma inh)
O=C(c1ccccc1NS(=O)(=O)c1ccc(Br)cc1)N1CCOCC1	IL1B secr inh -53
CCc1ccc(S(=O)(=O)N2CCSC2c2ccc(OC)c(Br)c2)cc1 (stereo not drawn)	none (no result: TDP1 cell noCPT, VP16 counter, TDP1 cell CPT, IL1B secr inh, RORgamma inh)
CS(=O)(=O)N1CCCC(C(=O)Nc2ccc(F)cc2)C1 (stereo not drawn)	none
NC(=O)CCN(C1CCCCC1)S(=O)(=O)c1cccc2nsnc12	none
Cc1ccc(S(=O)(=O)Nc2cccnc2)cc1	TDP1 cell noCPT 29µM, TDP1 cell CPT inconclusive
Cc1cc(C(=O)CN2C(=O)c3ccccc3C2=O)c(C)n1Cc1cccs1	TDP1 cell noCPT inconclusive, TDP1 cell CPT inconclusive, RORgamma inh inconclusive
CC(=O)Nc1cccc(-c2csc(C(C)(O)c3cccc(F)c3)n2)c1 (stereo not drawn)	TDP1 cell noCPT inconclusive, TDP1 cell CPT 23µM (no result: VP16 counter, RORgamma inh)
CC(=O)c1ccc(NC(=O)CSc2nc(Nc3ccccc3)nc(N3CCOCC3)n2)cc1	TDP1 cell noCPT inconclusive, TDP1 cell CPT inconclusive

Bioassay records from PubChem.
